ERAP1 inh = blocks human ERAP1 aminopeptidase activity | Q9NZ08 | recombinant ERAP1, Leu-AMC fluorescence, 60 min | inhibition, % at 10.7 µM | actives 0.15% (n = 340,000) | AID 652197;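 active = mean replicate inhibition of at least 30%, or all replicates individually reaching that 30% level; inactive = mean below 30% and not every replicate reaching it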;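 also: 0% = neutral control wells and 100% = L-leucinethiol positive control wells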
FGF22 binding-1 = binders of recombinant human FGF22 by thermal shift; SYPRO orange fluorescence; percent of sucrose octasulfate shift, DMSO zero; activity (Tm shift, normalised), % at 9.99 µM; actives 1.5% (n = 340,000);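 active = mean Tm shift, scaled 0 neutral to 100 positive control, at about 1.3% or above, every replicate too, limit read from the data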
Target sequence (Q9HCT0 whole entry, looked up): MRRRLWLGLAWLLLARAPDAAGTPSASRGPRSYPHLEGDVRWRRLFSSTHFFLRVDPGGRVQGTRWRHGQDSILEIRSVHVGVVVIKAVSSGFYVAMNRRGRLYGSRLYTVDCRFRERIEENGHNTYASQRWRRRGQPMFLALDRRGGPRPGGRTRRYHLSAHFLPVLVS
Casp6 inh = caspase-6 (human) enzyme inhibition. purified caspase-6, Z-VEID-R110 cleavage fluorescence. inhibition, % at 12.5 µM. actives 0.53% (n = 350,000). P55212;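 active = mean inhibition across replicates at least about 35%, with every replicate also reaching that limit, limit read from the data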;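 also: 0% = median of neutral control wells and 100% = no fluorescence left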
SIRT5 block = blocks human SIRT5 desuccinylation of peptide. Q9NXA8. Purified SirT5, succinyl-peptide AMC, trypsin-coupled fluorescence. inhibition, % at 15 µM. actives 1.1% (n = 330,000). AID 652115; in the data active = inhibition above about 15%
Target sequence (Q9NXA8 whole entry, looked up): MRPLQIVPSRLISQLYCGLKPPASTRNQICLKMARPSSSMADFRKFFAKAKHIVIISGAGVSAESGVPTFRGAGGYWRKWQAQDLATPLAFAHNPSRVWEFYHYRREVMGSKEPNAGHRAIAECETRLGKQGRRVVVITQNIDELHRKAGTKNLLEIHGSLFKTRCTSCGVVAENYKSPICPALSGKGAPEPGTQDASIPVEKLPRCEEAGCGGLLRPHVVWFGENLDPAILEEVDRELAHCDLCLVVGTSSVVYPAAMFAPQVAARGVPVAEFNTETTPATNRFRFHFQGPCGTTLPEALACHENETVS
FGF22 binding-2 = binds human FGF22 shifting its melting temperature. shares compounds with FGF22 binding-1. actives 2% (n = 1,000). AID 720646. thermal shift activity, °C (ΔTm) at 38 µM. recombinant FGF22 thermal shift, SYPRO orange fluorescence;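 active = fitted rise in melting shift crosses a set limit at or below the top valid dose tested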
FGF22 TSA DP = binds human FGF22 shifting its melting temperature | Tm shift (activity), % at 38 µM | Thermal shift assay, SYPRO orange, melting temperature shift | 50 tested, under 10 active | shares compounds with FGF22 binding-1;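 active = compounds whose fitted dose curve of melting temperature shift rises past a set threshold within the tested doses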
TSA no protein = shows thermal shift signal without protein, FGF22 counter-screen. shares compounds with FGF22 binding-1. compound-only SYPRO orange thermal shift counter-screen, no protein. AC50, µM (top dose mostly 38 µM). actives 2% (n = 1,000). AID 743019;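 active = rising signal whose fitted curve reaches the 0.54 level within the top valid dose, showing a melting point, actives reach about 13 µM in these data; inactive = the rest, including activity in the opposite direction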; also: value is where the raw curve crosses a fixed level and not half-maximal
* hit, by the source's call; i = inactive; . = no result given; ! = a repeat was not active; [ ] = remark or other dose. In the library only some 3.1% were active in any assay of this set; here they are far more common.

SMILES	ERAP1 inh	FGF22 binding-1	Casp6 inh	SIRT5 block	FGF22 binding-2	TSA no protein	others
COc1ccc(S(=O)(=O)N(C)C[C@@H]2Oc3c(NS(=O)(=O)c4ccc(C)cc4)cccc3C(=O)N([C@H](C)CO)C[C@@H]2C)cc1	2.9	1.3*	0.4	3.0	-0.004[42 µM]	i
CN1[C@@H]2c3ccc(/C=C/c4ccccc4)c(=O)n3C[C@H]1[C@H](CO)[C@H]2C(=O)NC1CCCC1	-4.5	.	2.9	-108.3	.	.
CC1(c2ccc3ccccc3c2)NC(=O)N(CC(=O)Nc2ncccc2O)C1=O (stereo not given)	-0.6	1.7*	15.7	8.3	0.14	i
Cc1ccc(S(=O)(=O)N(C)C[C@H]2Oc3ccc(NS(C)(=O)=O)cc3CC(=O)N([C@@H](C)CO)C[C@@H]2C)cc1	-4.1	0.2	0.8	0.5	.	.
O=C(NCC[C@@H]1CC[C@@H](NC(=O)C2CCOCC2)[C@H](CO)O1)Nc1ccc(Cl)cc1	0.8	1.4*	-1.1	-0.5	0.147[42 µM]	i
C[C@H](CO)N1C[C@H](C)[C@H](CN(C)S(=O)(=O)c2ccc(F)cc2)Oc2cc(C#Cc3ccncc3)ccc2S1(=O)=O	1.7	0.0	0.2	0.2	.	.
CN(C)CC(=O)Nc1ccc2c(c1)[C@@H]1C[C@@H](CC(=O)NCc3ccncc3)O[C@@H](CO)[C@@H]1O2	-1.6	-0.1	-1.7	-6.5	.	.
Cn1[nH]c(C(F)(F)F)c(C=Nc2ccc(Cl)cc2)c1=O	-1.1	42.8	-2.4	2.6	.	.
COCC(=O)N1CC(=O)N2[C@H](CO)[C@H](c3ccc(Br)cc3)[C@H]2C1	1.9	1.6*	-0.6	-2.8	0.074	i
Cc1ccnc2nc(C(=O)OCC(=O)c3ccc(NC(=O)CC(C)C)cc3)nn12	-2.4	0.1	0.4	-1.7	.	.
O=C(Nc1ccc(F)cc1)Nc1ccc(N2CCOCC2)c2nonc12	1.5	0.1	8.2	-1.8	.	.
COc1ccc(NC(=O)N(C)C[C@@H]2Oc3ccc(NC(=O)NC(C)C)cc3CC(=O)N([C@H](C)CO)C[C@@H]2C)cc1	-3.1	14.8*!	1.9	-4.5	0.077	i
CCCNC(=O)N1CC(=O)N2[C@H](C1)[C@@H](c1ccc(-c3cccc(C)c3)cc1)[C@@H]2CO	-1.2	6.9*	-0.5	-2.3	0.222	i
Cc1ccc(S(=O)(=O)Nc2ccc3c(c2)C(=O)N([C@@H](C)CO)C[C@H](C)[C@H](CN(C)Cc2ccccc2)OCCCC[C@H](C)O3)cc1	.	-0.3	.	.	.	.
Cc1ccccc1S(=O)(=O)N1C[C@H](O)COC[C@H]2O[C@@H](CC(=O)N3CCOCC3)CC[C@@H]21	-1.2	0.1	-2.2	-2.6	.	.
CCS(=O)(=O)Nc1ccc2c(c1)C(=O)N(C)C[C@@H](OC)[C@@H](C)CN(C(=O)C1CC1)[C@H](C)CO2	1.7	-0.1	-3.3	0.7	.	.
C[C@@H]1CN([C@H](C)CO)C(=O)c2cc(NC(=O)Nc3ccc(C(F)(F)F)cc3)ccc2O[C@@H]1CN(C)Cc1ccc(C(=O)O)cc1	-0.4	1.4*	-1.4	0.4	-0.104[42 µM]	i
CCCNC(=O)C[C@@H]1CC[C@H]2[C@@H](COC[C@H](O)CN2C(=O)CC)O1	-4.2	-0.2	-1.7	2.7	.	.
CCC(C)N(C(=O)COc1ccc(-c2nnco2)cc1)C1CCS(=O)(=O)C1 (stereo not given)	1.5	36.1*	1.6	0.0	-0.045	i
COc1cccc(C(=O)Nc2ccc(S(=O)(=O)Nc3nccc(C)n3)cc2)c1	-1.1	0.0	-0.8	-4.7	.	.
O=C(NC1CCCCC1)N1CC(=O)N2[C@H](C1)[C@@H](c1ccc(-c3cccc(F)c3)cc1)[C@@H]2CO	1.6	2.3*	-1.2	3.6	-0.042	i
COc1cc(OC)cc(C(=O)Nc2ccc(S(=O)(=O)Nc3nc(C)cc(C)n3)cc2)c1	1.2	1.4*	2.7	0.1	0.05	i
COc1cc(C(=O)NC(=S)Nc2ccccc2[N+](=O)[O-])cc(OC)c1OC	0.7	1.8*	-0.2	1.8	0.128	i
COc1ccc(S(=O)(=O)N(C)C[C@@H]2Oc3ccc(NC(=O)Nc4ccccc4)cc3CC(=O)N([C@H](C)CO)C[C@@H]2C)cc1	2.5	1.7*	-0.1	4.6	0.036[42 µM]	i
Nc1ccccc1N=Nc1ccccc1N	2.6	2.5*	-1.7	.	0.146	i
SMILES	ERAP1 inh	FGF22 binding-1	Casp6 inh	SIRT5 block	FGF22 binding-2	TSA no protein	others
Cc1ccc2c(c1)NC(=O)c1cc([N+](=O)[O-])ccc1O2	-2.4	-0.1	4.1	-0.8	.	.
O=C(c1ccccc1F)N1CC(=O)N2[C@@H](CO)[C@H](c3ccc(-c4ccc(F)cc4)cc3)[C@@H]2C1	2.9	1.8*	6.0	-4.8	0.142[42 µM]	i
CNC[C@H]1Oc2c(NS(=O)(=O)c3ccc(OC)cc3)cccc2C(=O)N([C@H](C)CO)C[C@@H]1C	2.3	-0.5	0.8	-0.7	.	.
NC(=O)/C(=C\c1ccco1)NC(=O)c1ccco1	1.7	0.4	6.3	.	.	.
O=C(C[C@@H]1C=C[C@H](NC(=O)c2cccc(F)c2)[C@H](CO)O1)NCc1ccccc1	0.2	20.2*	2.3	-1.9	-0.137	i
C/C=C/c1ccc2c(c1)O[C@@H](CN(C)Cc1ccncc1)[C@@H](C)CN([C@@H](C)CO)S2(=O)=O	-0.1	1.6*	-1.2	2.0	0.188[42 µM]	i
COc1ccc(-c2cnc3c(c2)C(=O)N([C@@H](C)CO)C[C@H](C)[C@H](CN(C)C(=O)C2CCCCC2)O3)cc1	4.1	-0.3	7.7	-14.3	.	.
Cc1ccc(N2NC(=O)/C(=C/c3ccc(-c4ccc(Cl)c(C(=O)O)c4)o3)C2=O)cc1	9.2	0.1	22.4	5.5	.	.
O=C(Cc1ccncc1)Nc1ccc2c(c1)[C@@H]1C[C@H](CC(=O)NC3CCCC3)O[C@H](CO)[C@@H]1O2	-0.5	-0.3	-1.3	-3.1	.	.
COc1ccc(CN(C)C[C@H]2Oc3ccc(NC(=O)Cc4ccccc4)cc3C(=O)N([C@H](C)CO)C[C@@H]2C)cc1	0.5	1.5*	-3.0	2.5	0.128[42 µM]	i
O=C1c2cccnc2C(=O)N1C1CCCCC1	1.7	-0.1	-2.5	-0.7	.	.
Cc1cccc(C(=O)NNC(=O)c2ccc(NS(=O)(=O)c3cccs3)cc2)c1C	-0.6	1.9*	-3.2	2.0	-0.09	i
O=C(c1cccc(NC2=NC3CS(=O)(=O)CC3S2)c1)N1CCN(c2ncccn2)CC1 (stereo not given)	0.6	12.0*	1.2	0.3	-0.247	i
CC1(C)C[C@@H]2C[C@@](C)(CN2C(=O)c2ccccc2)C1	.	-0.1	-2.4	1.0	.	.
O=C(C[C@@H]1C=C[C@H](NC(=O)Nc2cc(F)ccc2F)[C@H](CO)O1)Nc1ccc(-c2ccccc2)cc1	0.1	1.8*	-1.7	-1.7	-0.262	i
CC(C)C#Cc1cnc2c(c1)C(=O)N([C@@H](C)CO)C[C@H](C)[C@H](CN(C)Cc1cncnc1)O2	0.0	-0.1	4.7	-8.9	.	.
Cc1noc(C)c1NC(=O)Nc1ccc2c(c1)C(=O)N([C@H](C)CO)C[C@H](C)[C@H](CN(C)S(=O)(=O)c1ccc(Cl)cc1)OCCCC[C@H](C)O2	2.7	-0.1	-0.7	6.6	.	.

Source: PubChem
